Source: PubChem BioAssay (Tox21)
Values joined by “and” are separate entries in the source; they are usually repeats but may differ in a detail not shown here. Equal values may be shown once. Records with an inconclusive call do not appear. Some compounds were tested as several samples or in several runs, with calls that do not always agree. Active and inactive are the calls of the source. Unless noted, calls follow the shape of the dose curve; as a rule, active = well fitted curve in the direction sought with a large enough effect in the repeat runs; inconclusive = weak or mixed curves; inactive = no such curve, though single readings can be large; an effect the other way counts as inactive or inconclusive.

Assays:
[1] = tested on: thyroid hormone receptor (rat, GH3 cells); experiment: qHTS assay to identify small molecule agonists of the thyroid receptor (TR) signaling pathway (AID 743066; calls by dose curve)
[2] = target: Estrogen receptor (Homo sapiens) (UniProt P03372); experiment: qHTS assay to identify small molecule antagonists of the estrogen receptor alpha (ER-alpha) signaling pathway (AID 743069; active = well fitted curve in the direction sought with a large enough effect in the signal ratio in the repeat runs, not every such curve was filed as active; the % refers to the signal ratio)
In short: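 HEK293 ER-alpha-UAS-bla GripTite cells, held overnight in 2% charcoal-stripped FBS, 5,000 cells/well, preincubated 4 h, then compound plus 17beta-estradiol for 18 h at 37C. Beta-lactamase read by LiveBLAzer B/G FRET substrate, 2 h at room temperature.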

[3] = qHTS assay to identify small molecule antagonists of the estrogen receptor alpha (ER-alpha) signaling pathway - cell viability counter screen (AID 743074; calls by dose curve;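 also: HEK293 cells carrying ER-alpha-UAS-bla reporter stimulated with 17beta-estradiol; nearly all actives have a fitted effect of over 45% in size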)
[4] = target: Estrogen receptor (Homo sapiens) (UniProt P03372); experiment: qHTS assay to identify small molecule agonists of the estrogen receptor alpha (ER-alpha) signaling pathway (AID 743075; calls by dose curve)
[5] = target: Estrogen receptor (Homo sapiens) (UniProt P03372); experiment: qHTS assay to identify small molecule agonists of the estrogen receptor alpha (ER-alpha) signaling pathway using the BG1 cell line (AID 743079); also: nearly all actives have a fitted effect of over 20% in size; also: potency is read from the fitted curve at half-maximal effect
[6] = qHTS assay to identify small molecule antagonists of the estrogen receptor alpha (ER-alpha) signaling pathway using the BG1 cell line (AID 743080; calls by dose curve;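 also: BG1 cells stimulated with 17beta-estradiol alongside compound; series mostly up to about 70 µM; nearly all actives have a fitted effect of over 25% in size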)
In short: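 Endogenous full-length ER-alpha in BG1-Luc-4E2 cells drives a stably integrated 4×ERE luciferase gene; compounds were tested against 17beta-estradiol over 21.5 h, with luminescence and multiplexed viability fluorescence recorded.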

[7] = qHTS assay to identify small molecule antagonists of the estrogen receptor alpha (ER-alpha) signaling pathway using the BG1 cell line - cell viability counter screen (AID 743081);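 also: compound given together with 17beta-estradiol as the ER stimulus; nearly all actives have a fitted effect of over 45% in size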; also: potency is read from the fitted curve at half-maximal effect
Aromatase (Homo sapiens) = Aromatase (Homo sapiens) (UniProt P11511); experiment: qHTS assay to identify aromatase inhibitors (AID 743083); also: series mostly up to about 70 µM; nearly all actives have a fitted effect of over 55% in size
[8] = qHTS assay to identify aromatase inhibitors - cell viability counter screen (AID 743084);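 also: cells stimulated with testosterone during compound exposure; nearly all actives have a fitted effect of over 55% in size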; also: potency is read from the fitted curve at half-maximal effect
[9] = target: Aryl hydrocarbon receptor (Homo sapiens) (UniProt P35869); experiment: qHTS assay to identify small molecule that activate the aryl hydrocarbon receptor (AhR) signaling pathway (AID 743085); also: nearly all actives have a fitted effect of over 15% in size; also: potency is read from the fitted curve at half-maximal effect;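 as to activation: HG2L7.5c1 human HepG2 liver cells with stably integrated DRE-driven firefly reporter; series mostly up to about 70 µM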
In short: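 A multiplexed format paired cell viability (CellTiter-Fluor fluorescence) with AhR-dependent luciferase output (ONE-Glo luminescence) in the same wells of HepG2 DRE-luc cells after 24 h compound exposure at 37C.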

[10] = qHTS assay to identify small molecule that activate the aryl hydrocarbon receptor (AhR) signaling pathway - cell viability counter screen (AID 743086); also: nearly all actives have a fitted effect of over 45% in size; also: potency is read from the fitted curve at half-maximal effect
In short: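 HepG2-AhR-luc (HG2L7.5c1) cells, 4000/well, treated 24 h at 37 C with compound; viability measured as CellTiter-Fluor fluorescence after 30 min in the same wells as the luciferase read.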

[11] = target: Peroxisome proliferator-activated receptor gamma (Homo sapiens) (UniProt P37231); experiment: qHTS assay to identify small molecule agonists of the peroxisome proliferator-activated receptor gamma (PPARg) signaling pathway (AID 743094; active = well fitted activation curve with a large enough effect in the signal ratio in the repeat runs, not every such curve was filed as active; the % refers to the signal ratio)
In short: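 Compounds dissolved in DMSO were added to PPARg UAS-bla HEK293H cells for 17 h at 37C, and reporter expression was quantified by fluorescence intensity after 1 h with LiveBLAzer B/G FRET substrate.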

[12] = target: Peroxisome proliferator-activated receptor gamma (Homo sapiens) (UniProt P37231); experiment: qHTS assay to identify small molecule antagonists of the peroxisome proliferator-activated receptor gamma (PPARg) signaling pathway (AID 743191; calls by dose curve; also: series mostly up to about 63 µM; nearly all actives have a fitted effect of over 30% in size)
In short: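 GeneBLAzer PPARg UAS-bla HEK293H cells, 5 h post-plating, exposed to compounds 17 h at 37C. LiveBLAzer B/G FRET substrate added for 1 h at room temperature; beta-lactamase reporter read by fluorescence intensity.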

[13] = qHTS assay to identify small molecule antagonists of the peroxisome proliferator-activated receptor gamma (PPARg) signaling pathway - cell viability counter screen (AID 743194); also: nearly all actives have a fitted effect of over 55% in size
In short: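 Cytotoxicity counter screen in PPARg-bla HEK293H cells, same wells as reporter assay. Compounds plus 50 nM rosiglitazone (final) for 17 h at 37 C, then viability read by CellTiter-Glo luminescence.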

[14] = qHTS assay for small molecule agonists of the antioxidant response element (ARE) signaling pathway (AID 743202; active = well fitted activation curve with a large enough effect in the signal ratio in the repeat runs, not every such curve was filed as active; the % refers to the signal ratio; also: potency is read from the fitted curve at half-maximal effect)
In short: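 ARE-bla HepG2 cells (beta-lactamase reporter under the antioxidant response element), plated 5 hours, then exposed to compounds 16 hours at 37 C. LiveBLAzer B/G FRET substrate added for 2 hours at room temperature; fluorescence intensity read.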

[15] = qHTS assay for small molecule agonists of the antioxidant response element (ARE) signaling pathway - cell viability counter screen (AID 743203; calls by dose curve; also: nearly all actives have a fitted effect of over 55% in size)
In short: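 Following 16 hrs of compound treatment at 37C, HepG2 cells with an ARE-controlled beta-lactamase gene were lysed with CellTiter-Glo. Luminescence was read after 30 min at room temperature.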

[16] = qHTS assay for small molecule activators of the heat shock response signaling pathway - cell viability counter screen (AID 743209); also: nearly all actives have a fitted effect of over 50% in size; also: potency is read from the fitted curve at half-maximal effect
In short: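 Readout: CellTiter-Glo luminescence, 30 min at room temperature. System: HSE-bla HeLa cells, 1500/well, plated overnight. Treatment: compounds in DMSO, 5 h at 37 C.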

[17] = qHTS assay for small molecule activators of the heat shock response signaling pathway (AID 743210; active = well fitted activation curve with a large enough effect in the signal ratio in the repeat runs, with a control signal flat, not every such curve was filed as active; the % refers to the signal ratio; also: series mostly up to about 63 µM)
In short: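 HSE-bla HeLa cells (beta-lactamase reporter under heat shock response elements), plated overnight, then exposed to compounds 5 h at 37 C; LiveBLAzer B/G FRET substrate added, 2.5 h at room temperature, fluorescence intensity read.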

[18] = qHTS assay to identify small molecule agonists of the peroxisome proliferator-activated receptor delta (PPARd) signaling pathway - cell viability counter screen (AID 743211); also: nearly all actives have a fitted effect of over 55% in size
In short: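 Tox21 library compounds, delivered in DMSO, were incubated 17 h with PPARd-bla HEK293H cells; cytotoxicity was taken from CellTiter-Glo luminescence read 30 min after reagent addition.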

[19] = target: Peroxisome proliferator-activated receptor delta (Homo sapiens) (UniProt Q03181); experiment: qHTS assay to identify small molecule agonists of the peroxisome proliferator-activated receptor delta (PPARd) signaling pathway (AID 743212; calls by dose curve)
In short: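 GeneBLAzer UAS-bla HEK293H cells carrying a PPARδ construct were exposed to compounds at 37 °C. Beta-lactamase activity was read by FRET fluorescence after 2 h at room temperature with LiveBLAzer B/G substrate.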

Measured: Potency

Chain of Peroxisome proliferator-activated receptor delta (Homo sapiens) (Q03181 whole entry, looked up): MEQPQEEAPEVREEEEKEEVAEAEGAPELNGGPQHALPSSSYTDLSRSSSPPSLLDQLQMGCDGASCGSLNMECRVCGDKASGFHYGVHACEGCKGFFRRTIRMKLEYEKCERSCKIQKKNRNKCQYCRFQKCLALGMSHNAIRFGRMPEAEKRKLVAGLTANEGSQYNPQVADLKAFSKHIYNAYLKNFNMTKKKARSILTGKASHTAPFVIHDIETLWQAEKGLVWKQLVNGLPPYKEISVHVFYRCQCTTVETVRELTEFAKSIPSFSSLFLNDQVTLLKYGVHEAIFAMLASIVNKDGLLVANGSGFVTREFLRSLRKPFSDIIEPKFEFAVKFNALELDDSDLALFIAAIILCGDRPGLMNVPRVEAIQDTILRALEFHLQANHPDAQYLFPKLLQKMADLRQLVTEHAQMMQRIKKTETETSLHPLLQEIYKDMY
Chain of Estrogen receptor (Homo sapiens) (P03372 whole entry, looked up): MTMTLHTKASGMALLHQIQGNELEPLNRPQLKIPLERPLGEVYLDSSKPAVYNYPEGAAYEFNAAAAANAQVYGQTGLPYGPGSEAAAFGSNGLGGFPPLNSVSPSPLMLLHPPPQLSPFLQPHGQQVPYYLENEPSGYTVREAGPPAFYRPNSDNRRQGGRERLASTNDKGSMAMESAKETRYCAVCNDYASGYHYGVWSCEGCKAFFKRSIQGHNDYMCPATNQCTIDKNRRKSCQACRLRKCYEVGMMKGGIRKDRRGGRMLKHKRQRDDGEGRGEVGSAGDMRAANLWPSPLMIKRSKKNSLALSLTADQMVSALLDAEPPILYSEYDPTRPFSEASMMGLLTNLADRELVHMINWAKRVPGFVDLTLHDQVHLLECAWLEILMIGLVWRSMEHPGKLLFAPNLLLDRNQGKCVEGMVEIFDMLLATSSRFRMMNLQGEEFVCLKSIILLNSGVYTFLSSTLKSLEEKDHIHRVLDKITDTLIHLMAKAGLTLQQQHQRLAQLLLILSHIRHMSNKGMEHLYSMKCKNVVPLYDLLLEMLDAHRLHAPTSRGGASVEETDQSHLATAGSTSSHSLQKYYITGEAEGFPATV
Chain of Aromatase (Homo sapiens) (P11511 whole entry, looked up): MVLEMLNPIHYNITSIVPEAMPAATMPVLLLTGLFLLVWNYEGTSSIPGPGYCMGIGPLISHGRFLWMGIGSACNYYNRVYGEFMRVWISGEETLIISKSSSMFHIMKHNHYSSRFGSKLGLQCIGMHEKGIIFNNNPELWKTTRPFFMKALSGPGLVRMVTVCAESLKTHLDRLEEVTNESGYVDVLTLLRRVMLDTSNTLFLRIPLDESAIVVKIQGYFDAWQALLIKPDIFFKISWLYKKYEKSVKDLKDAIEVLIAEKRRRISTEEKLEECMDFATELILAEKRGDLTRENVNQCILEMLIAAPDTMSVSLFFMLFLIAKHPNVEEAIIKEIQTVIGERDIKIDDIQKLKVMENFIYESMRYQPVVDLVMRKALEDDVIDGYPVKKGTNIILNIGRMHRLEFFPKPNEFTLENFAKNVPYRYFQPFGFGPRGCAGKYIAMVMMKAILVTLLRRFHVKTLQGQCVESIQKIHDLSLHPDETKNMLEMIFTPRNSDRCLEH
Chain of Aryl hydrocarbon receptor (Homo sapiens) (P35869 whole entry, looked up): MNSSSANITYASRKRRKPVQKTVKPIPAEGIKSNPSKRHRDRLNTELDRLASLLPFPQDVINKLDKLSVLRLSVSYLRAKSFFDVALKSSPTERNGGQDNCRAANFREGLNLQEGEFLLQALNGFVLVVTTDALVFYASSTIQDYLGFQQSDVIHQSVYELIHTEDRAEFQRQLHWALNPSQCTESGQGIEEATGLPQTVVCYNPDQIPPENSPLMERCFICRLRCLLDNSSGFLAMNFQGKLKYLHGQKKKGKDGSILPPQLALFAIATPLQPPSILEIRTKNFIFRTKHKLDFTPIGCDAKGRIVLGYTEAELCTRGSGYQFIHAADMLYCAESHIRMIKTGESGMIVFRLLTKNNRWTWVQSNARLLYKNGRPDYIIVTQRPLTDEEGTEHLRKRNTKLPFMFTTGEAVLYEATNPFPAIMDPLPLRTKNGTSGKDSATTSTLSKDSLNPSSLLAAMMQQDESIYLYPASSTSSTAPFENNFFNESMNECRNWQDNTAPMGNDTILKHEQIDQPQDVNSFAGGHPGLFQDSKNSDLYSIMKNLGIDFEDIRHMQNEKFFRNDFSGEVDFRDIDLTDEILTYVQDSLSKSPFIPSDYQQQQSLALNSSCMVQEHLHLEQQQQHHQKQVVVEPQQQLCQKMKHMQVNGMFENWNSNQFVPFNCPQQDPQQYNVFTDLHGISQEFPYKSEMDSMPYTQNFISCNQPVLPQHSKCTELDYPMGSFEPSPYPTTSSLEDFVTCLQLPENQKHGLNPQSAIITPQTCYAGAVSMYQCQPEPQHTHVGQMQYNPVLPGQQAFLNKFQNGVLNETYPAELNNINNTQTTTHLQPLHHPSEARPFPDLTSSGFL
Chain of Peroxisome proliferator-activated receptor gamma (Homo sapiens) (P37231 whole entry, looked up): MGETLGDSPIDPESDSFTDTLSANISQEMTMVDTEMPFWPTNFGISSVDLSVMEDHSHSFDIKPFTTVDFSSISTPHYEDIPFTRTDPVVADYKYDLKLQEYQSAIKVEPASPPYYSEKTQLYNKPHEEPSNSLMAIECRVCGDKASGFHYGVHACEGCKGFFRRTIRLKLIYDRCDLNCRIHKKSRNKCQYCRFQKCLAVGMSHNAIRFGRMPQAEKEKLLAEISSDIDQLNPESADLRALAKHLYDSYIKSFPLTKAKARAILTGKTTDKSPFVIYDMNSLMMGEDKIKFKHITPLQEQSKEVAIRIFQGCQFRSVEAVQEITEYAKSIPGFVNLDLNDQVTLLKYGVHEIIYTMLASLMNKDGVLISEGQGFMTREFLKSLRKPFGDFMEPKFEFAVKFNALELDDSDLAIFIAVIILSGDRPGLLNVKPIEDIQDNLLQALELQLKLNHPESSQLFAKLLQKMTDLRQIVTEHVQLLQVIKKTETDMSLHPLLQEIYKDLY

CCC(C)C=O (stereo not drawn)
inactive: all assays above

Clc1cc(Cl)c(Cl)cc1Cl
62.1 µM (active) and inactive: [5]
inactive: all other assays above

CCCCOCCO
inactive: all assays above

Cn1c([N+](=O)[O-])cnc1COC(N)=O
inactive: all assays above

CS(=O)(=O)c1ccc([C@@H](O)[C@@H](CO)NC(=O)C(Cl)Cl)cc1
inactive: all assays above

CC(=O)Nc1ccc(C(=O)O)cc1
not listed: [19]
inactive: all other assays above

CC1(C)CC(N=C=O)CC(C)(CN=C=O)C1 (stereo not drawn)
not listed: [19]
inactive: all other assays above

CCCCCCCCCCCCOCC1CO1 (stereo not drawn)
inactive: all assays above

Nc1c(S(=O)(=O)O)cc(Br)c2c1C(=O)c1ccccc1C2=O
active: [7] 27.3 µM | [8] 34.4 µM | [9] 31.3 µM and 30.6 µM | [10] 24.3 µM | [14] 27.9 µM
not listed: [19]
inactive: all other assays above

O=S(=O)(O)CCS
inactive: all assays above

OC1CCCC1
inactive: all assays above

C=C1C2CCC(C2)C1(C)C (stereo not drawn)
inactive: all assays above

OC[C@@H](O)[C@H](O)[C@H](O)[C@@H](O)CO
not listed: [19]
inactive: all other assays above

CCCCC/C=C\C/C=C\CCCCCCCC(=O)OC
inactive and 38.9 µM (active): [16]
not listed: [12] | [13]
inactive: all other assays above

O=C(Cl)c1c(Cl)c(Cl)c(C(=O)Cl)c(Cl)c1Cl
inactive: all assays above

CC[Si](OC(C)=O)(OC(C)=O)OC(C)=O
inactive: all assays above

O=[N+]([O-])c1cccc(Cl)c1
inactive: all assays above

CC(C)(CO)COC(=O)C(C)(C)CO
inactive: all assays above

CC1Cc2ccccc2N1NC(=O)c1ccc(Cl)c(S(N)(=O)=O)c1 (stereo not drawn)
not listed: [17] | [19]
inactive: all other assays above

CCCCOCCOCCOC(=O)CCCCC(=O)OCCOCCOCCCC
inactive: all assays above

CCCCCCCCC
inactive: all assays above

C=C(C)C(=O)OCCC[Si](OC)(OC)OC
inactive: all assays above

c1ccc2ccccc2c1
inactive: all assays above

CCOC(=O)[C@H](CCc1ccccc1)N[C@@H](C)C(=O)N1Cc2ccccc2C[C@H]1C(=O)O
active: [9] 6.16 µM
inactive: all other assays above

COCC(C)O (stereo not drawn)
inactive and 61.1 µM (active): [5]
not listed: [17] | [19]
inactive: all other assays above

CC(C)Cc1ccccc1
inactive: all assays above

COC(=O)c1ccc(C(=O)OC)cc1
not listed: [17] | [19]
inactive: all other assays above
